RmlC RmlD mix: inhibitors of RmlC and RmlD coupled enzymes. RmlC/RmlD coupled enzyme inhibition, 384-well mixture HTS. AID 1532. inhibition, % at 5.5 µM. actives 0.39% (n = 110,000); in the data active means inhibition above about 30%, passing the limit was not always enough; inconclusive means no clear call, values can overlap the other calls
HIV RNase H inh-1: inhibitors of HIV-1 reverse transcriptase RNase H; RT-RNase H RNA/DNA duplex cleavage, fluorescence; actives 1.9% (n = 65,000); AID 565; inhibition, % at 10 µM; in the data active means inhibition above about 50%
HIV RNase H inh-2: confirmation of HIV-1 reverse transcriptase RNase H inhibitors. actives 39% (n = 1,000). Recombinant RT RNase H, fluorescent RNA/DNA duplex cleavage. shares compounds with HIV RNase H inh-1. inhibition, % at 10 µM; in the data active means inhibition above about 48%; inconclusive means no clear call, values can overlap the other calls
A number is an active result; – = inactive; ? = inconclusive; · = not tested or not shown. This is one part of a sample in which hits are shown more often than they occur.

SMILES	RmlC RmlD mix	HIV RNase H inh-1	HIV RNase H inh-2
Cc1[nH]c(=S)c(C#N)c(C)c1C(=O)Nc1ccccc1	–	·	·
CCC(CC)c1nnc(NC(=O)c2c(-c3ccccc3)noc2C)s1	–	84	–
COc1ccc(C(=O)Nc2ccccc2C(=O)NC(C(=O)NCc2ccco2)C(C)C)cc1 (configuration not stated)	–	82	–
CN1C(=O)N(C)C(=O)C(CCc2ccccn2)(CCc2ccccn2)C1=O	–	–	·
Cc1noc(C)c1CSCC(=O)OCc1nc2ccccc2c(=O)n1CC#N	–	–	·
O=C(Nc1ccc(N2CCOCC2)cc1)Nc1ccc(Cl)c(Cl)c1	–	·	·
O=C(/C(=C/c1ccccc1)c1ccccc1)N1CCCCC1	–	·	·
Fc1ccc(Oc2nccc(-c3ccc(Cl)cc3)n2)cc1	–	·	·
CCn1cc(C(=O)Nc2nncs2)c(=O)c2cc(F)c(N3CCN(C(=O)c4ccco4)CC3)cc21	·	–	·
c1ccc(Cc2nn3c(Cn4nnc5ccccc54)nnc3s2)cc1	·	74	68
Cc1cccc(-n2c(O)c(C=Nc3ccc4c(c3)OCO4)c3ccccc3c2=O)n1	–	65	–
CC1=C(C(=O)OCc2ccccc2)C(c2cccnc2)c2c(n(C)c(=O)n(C)c2=O)N1 (configuration not stated)	–	·	·
C=CCOC(=O)c1sc(N2C(=O)c3oc4ccccc4c(=O)c3C2c2ccco2)nc1C (configuration not stated)	·	–	·
O=c1c2[nH]c3ccc(F)cc3c2ncn1CCN1CCOCC1	–	70	–
C/C=C\C=C\C(=O)Nc1cccc(C2=NOC3(C2)C[C@@H](C(N)=O)N(C(=O)C(c2ccccc2)c2ccccc2)C3)c1 (some centres not stated)	–	·	·
S=C(c1ccc(-c2ccccc2Cl)o1)N1CCOCC1	–	95	51
COCCn1c(C2CCCCC2)nc2sc3ccccc3c(=O)c2c1=O	–	–	·
CCOC(=O)CSc1nc(N)c(C(=O)Nc2ccc(N(C)C)cc2)s1	–	–	·
NS(=O)(=O)c1ccc(NC(=O)c2ccccc2C(=O)N2CCCCC2)cc1	–	76	–
COc1ccc(C2C3=C(CC(C)(C)CC3=O)Nc3c2c(=O)[nH]c(=O)n3Cc2ccccc2)cc1OC (configuration not stated)	–	–	·
O=C(c1ccc2c3c(cccc13)C(=O)N(O)C2=O)N1CCCCC1	–	80	70
Cc1cc2c(c(=O)n1CCc1ccccc1)C(c1ccco1)C(C#N)=C(N)O2 (configuration not stated)	–	·	·
CC(=O)Nc1c(Cl)n(C(C)=O)c2ccccc12	–	–	·
C/C=C/Cn1c(Br)nc2c1c(=O)[nH]c(=O)n2C	–	–	·
COc1ccccc1OCCn1c(C(C)O)nc2ccccc21 (configuration not stated)	–	65	–
SMILES	RmlC RmlD mix	HIV RNase H inh-1	HIV RNase H inh-2
COc1cc(C(=S)N2CCCCC2)ccc1O	–	·	·
COc1cc(O)oc1C=Nc1ccc(Oc2ccccc2)cc1	–	·	·
NCCCC[C@H]1CNC(=O)C(=O)N1CCC12CC3CC(CC(C3)C1)C2	–	·	·
NS(=O)(=O)c1cc2c(cc1C(F)(F)F)NC(Cc1ccccc1)NS2(=O)=O (configuration not stated)	–	–	·
Cc1ccc(-n2c(N)c(C(=O)N3CCOCC3)sc2=S)cc1	–	95	76
O=C(Nc1ccc2nc(-c3ccco3)c(-c3ccco3)nc2c1)N1CCCCCC1	–	97	53
c1cc(-c2nc3cc(Oc4ccc5oc(-c6ccncc6)nc5c4)ccc3o2)ccn1	·	–	·
CCn1c(COc2ccccc2OC)nnc1SCC#N	–	–	·
COc1ccccc1N(CC(O)CN1C(=O)NC(C)(C)C1=O)S(=O)(=O)c1ccc(C)cc1 (configuration not stated)	–	–	·
COc1cccc(-c2nnc3sc(C4CCCCC4)nn23)c1	–	–	·
CC1=C(C#N)CCC(=O)N1Cc1ccc(C)cc1	–	·	·
CC(C(=O)Nc1ccccn1)N1C(=O)C2C3C=CC(C3)C2C1=O (configuration not stated)	–	74	–
CC(C)(C)n1nc2c(c1NC(=O)c1cccc(C(F)(F)F)c1)CS(=O)C2 (configuration not stated)	–	–	·
CC(C)c1nc(CN(C)C(=O)N[C@H](C(=O)N[C@@H](Cc2ccccc2)C[C@H](O)[C@H](Cc2ccccc2)NC(=O)OCc2cncs2)C(C)C)cs1	–	·	·
CCC1(C)Cc2c(C#N)c(N)sc(=S)c2CO1 (configuration not stated)	–	–	·
Cc1nc(N2CCN(c3ccccc3)CC2)[nH]c(=O)c1Cc1cccc2ccccc12	·	63	–
S=C(c1ccc(Cl)cc1)N1CCOCC1	–	90	58
COc1cc(-c2nnc(SC/C=C/c3ccccc3)n2N)cc(OC)c1OC	–	·	·
O=C(Nc1nccs1)c1csc2c1CCCC2	–	·	·
O=C(NC1CCCC1)c1ccc2nc(-c3ccco3)c(-c3ccco3)nc2c1	·	83	–
Cn1c(Cc2ccccc2)nnc1SCC(=O)c1ccc(Br)s1	–	–	·
O=C(O)C1=C[C@H](c2ccc3c(c2)OCO3)C[C@H](OCCCCO)O1	–	·	·
CC1CN(Cc2nc3c(c(=O)n(C)c(=O)n3C)n2Cc2ccc(Cl)cc2)CC(C)O1 (configuration not stated)	·	–	·
O=C(NCCO)c1ccc2nc(-c3ccco3)c(-c3ccco3)nc2c1	–	·	·
O=C(NCC(=O)N(c1ccc(F)cc1)C(C(=O)NCC1CCCO1)c1ccccc1)c1ccco1 (configuration not stated)	–	57	–
SMILES	RmlC RmlD mix	HIV RNase H inh-1	HIV RNase H inh-2
Fc1ccc(/C=N/n2c(-c3cccs3)n[nH]c2=S)cc1	–	·	·
COC(=O)c1sc(N2C(=O)c3oc4ccccc4c(=O)c3C2c2cccs2)nc1C (configuration not stated)	–	93	57
C/C=C/Cn1c(N2CCCCCC2)nc2c1c(=O)[nH]c(=O)n2C	·	87	–
Oc1ccc(N2CCN(C(c3ccncc3)c3nnnn3C3CCCC3)CC2)cc1 (configuration not stated)	–	79	?
CCOc1cc(NC(=S)NCCCN2CCOCC2)c(OCC)cc1NC(=O)CC(C)C	–	·	·
O=C(COC(=O)c1c[nH]c(=O)[nH]c1=O)NCc1ccccc1	–	·	·
O=C(Cc1cccs1)Nc1nnc(Cc2ccccc2)s1	–	·	·
N#Cc1c(N)sc(=S)c2c1CCCC2	–	67	–
CCOC(=O)c1cc(-c2nnc(-c3ccc(Cl)cc3)o2)c(C)nc1C	–	–	·
Cc1cccc(-n2ncc3c(Nc4ccc(F)cc4)ncnc32)c1	–	–	·
CCC1(CC)C(=O)C2=C3C1[C@H](C(=O)OC)C=C(C(=O)OC)C[C@H]3n1c(=O)n(-c3ccccc3)c(=O)n1[C@H]2C (some centres not stated)	–	·	·
O=C(Nc1ccc2c(c1)OCO2)c1ccc2c(c1)S(=O)(=O)c1ccccc1C2=O	–	·	·
CCCCNC(=O)CC1Nc2ccccc2NC1=O (configuration not stated)	–	–	·
Cc1ccc(NC(=O)c2cc(NC(=O)c3ccco3)ccc2N2CCCCC2)cc1	–	58	–
COc1ccc(S(=O)(=O)c2c(N)n(Cc3ccco3)c3nc4ccccc4nc23)cc1	·	–	·
CCOC(=O)CSc1nc2cc(C(=O)NCc3ccco3)ccc2c(=O)n1C1CCCCC1	–	73	57
COc1ccc(C(=O)Nc2ccccc2C(=O)N(Cc2ccco2)C(C(N)=O)C(C)C)cc1 (configuration not stated)	–	·	·
CC(C)=CCc1c(O)cc(O)c2c(=O)c3c(CC=C(C)C)c(O)ccc3oc12	–	·	·
C=CCOC(=O)CC(NC(=O)c1ccccc1)c1ccccc1 (configuration not stated)	–	–	·
c1ccc(-c2ccc(-c3ccccn3)nn2)nc1	·	83	77
O=C1C2C3C=CC(CO)(O3)C2C(=O)N1c1ccccc1-c1ccccc1 (configuration not stated)	–	61	–

Source: PubChem
